Compounds without any hit were thinned out: in the full panel of roughly 83,000, 20% have a hit.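 48-hour exposure, single concentration, 96-well plates; percent growth endpoint where 0 means no net growth. Active: below 10.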 Values without a mark were called inactive. Calls of active or inactive are those of the source.

The subject of the first experiment is SN12C renal. Briefly: NCI-60 one-dose screen, 48 h (100 = growth as untreated, 0 = no growth, -100 = all killed). To be noted: 10 µM unless noted.
Turning to `CC(C)Cn1c2c(c(=S)[nH]c1=O)CCC2`, the growth is 97.6%.
Still for that read-out and setting: the figure for `COC(=O)/C(=C\c1c(C)[nH]c2ccccc12)S(=O)(=O)c1ccccc1` is 39.7%; for `CCCCN1CCN(c2ccc3nc(-c4ccc5nc(-c6ccc(C(F)(F)F)cc6)[nH]c5c4)[nH]c3c2)CC1` it is -80.9% (active).
Regarding `CN1C(=O)N(C)C2C1NN=c1s/c(=C\c3c[nH]c4ccccc34)c(=O)n12` (centres undefined), the growth was 35.4%.
Take `Cc1ccc2c(n1)C(=O)C(Oc1ccc(Br)cc1)=CC2=O`: the growth was 93.5%.
Still for that read-out and setting: the figure for `COc1cc(/C=C2\Oc3cc(OCCCN4CCCC4)ccc3C2=O)cc(OC)c1` is 78.8%.
As for `Cc1cccc(NC(=O)c2sc3nc4c(cc3c2N)CCCC4)c1C`, the growth is 38.9%.
Consider `CCN1C(=O)N(CC)C2Nn3c(s/c(=C4\C(=O)N(C(C)C)c5ccccc54)c3=O)=NC21` (centres undefined), for which the growth was 47.7%.
With `O=C1/C=C/[C@@H](O)[C@@H]2C[C@@H](O)C[C@H]2/C=C/CCCCO1`, the growth was 45.3%.
With `CCOC(=O)c1sc(-c2ccc(OS(=O)(=O)c3ccc(Br)s3)c(C=O)c2)nc1C`, the growth was 4.77% (active).
For the molecule `CNCCNc1nc2ccccc2c2c(=O)c3cccc(C)c3sc12`, the growth is 32.5%.
On the same count and under the same terms, the figure for `O=C(CN1C=NC2C(N3CCOCC3)=NC=NC21)c1ccc(Br)cc1` (centres undefined) is 98.3%; for `COc1ccc(OC)c(NC(=O)/C(C#N)=C/c2ccco2)c1` it is 101%.
Still for that read-out and setting: the figure for `CCN1C(=O)N(CC)C2C1NN=c1s/c(=C3\C(=O)N(CC(C)(C)C)c4ccccc43)c(=O)n12` (centres undefined) is 32.6%; for `CCN1C(=O)N(c2ccccc2)C2NN=c3s/c(=C4\C(=O)N(C(C)C)c5ccccc54)c(=O)n3C21` (centres undefined) it is 38.7%; for `COc1ccc(C2=C(c3cccc(OC)c3)C(=O)c3ccc(C)nc3C2=O)cc1` it is 40.6%.
Same read-out and setting: the figure for `CN1C(=O)N(C)C2Nn3c(s/c(=C\c4ccc(Cl)cc4Cl)c3=O)=NC21` (centres undefined) is 75.6%.
On to `COc1cccc(C(=O)Cn2cc(/C=C(\C#N)S(=O)(=O)c3ccccc3)c3ccccc32)c1`, for which the growth is 83.7%.
With `CCCN1C(=O)N(CCC)C2C1NN=c1s/c(=C3\C(=O)N(C(C)C)c4ccccc43)c(=O)n12` (centres undefined), the growth is 65.9%.
Same read-out and setting: the figure for `N#C/C(=C\c1c(-c2ccccc2)[nH]c2ccccc12)C(=O)c1ccccc1` is 54.4%; for `COC(=O)/C(CCC=C(C)C)=C1\[C@@H](OC(C)=O)C[C@@]2(C)[C@H]1CC(=O)[C@H]1[C@@]3(C)CC[C@H](NCc4ccccc4)[C@@H](C)[C@@H]3CC[C@@]12C` it is 87%.
On the same count and under the same terms, the figure for `O=C1C(=O)c2c(ccc3ccccc23)-c2ccccc21` is -38.6% (active); for `CCOC(=O)c1ccc(N=Cc2sc(=O)[nH]c2O)cc1` it is 95.3%; for `COC(=O)c1c2c(c(C)[n+]([O-])c1C)C(=O)C(NCc1ccc(Br)cc1)=CC2=O` it is 4.82% (active).
With `COc1ccc2[nH]c(O)c(N=NC(=O)c3oc4ccccc4c3C)c2c1`, the growth is 34.9%.

Another experiment deals with UO-31 renal. The description is as above. To be noted: 10 µM unless noted.
Take `CN1C(=O)N(C)C2C1NN=c1s/c(=C\c3ccc(Cl)cc3Cl)c(=O)n12` (centres undefined): the growth is 47.3%.
Same read-out and setting: the figure for `COc1ccc2occ(C3=C(c4c[nH]c5ccccc45)C(=O)NC3=O)c2c1` is 40.4%.
Turning to `CCN1CCN(C(=S)SCC(=O)Nc2nc3ccc(C)cc3s2)CC1`, the growth was 60.6%.
As for `Cc1c(-c2csc(-n3nc(C(F)(F)F)cc3C(F)(F)F)n2)no[n+]1[O-]`, the growth is 85.8%.
On the same count and under the same terms, the figure for `N#C/C(=C\c1c(-c2ccccc2)[nH]c2ccccc12)S(=O)(=O)c1ccccc1` is 51.2%; for `CC(=O)O[C@@H]1/C=C/C(=O)N[C@@H](C)CCC/C=C/[C@@H]2CCC[C@H]21` it is 93.7%.
With `CN1C(=O)N(C)C2C1NN=c1s/c(=C\c3ccc([N+](=O)[O-])cc3)c(=O)n12` (centres undefined), the growth was 63.5%.
Same read-out and setting: the figure for `O=C(N=Nc1c(O)[nH]c2ccccc12)c1oc2ccccc2c1CN1CCN(c2ccccc2)CC1` is -52.2% (active); for `COC(=O)/C(=C\c1c(-c2ccccc2)[nH]c2ccccc12)S(C)(=O)=O` it is 41.5%; for `COc1ccccc1C1=C(Br)C(=O)c2nc(C)ccc2C1=O` it is 77.2%.
The same measure, in the same setting: the figure for `Cc1cccc2c(=O)c3c(sc12)c(N1CCNCC1)nc1ccccc13` is 36.7%.
On the same count and under the same terms, the figure for `CCN(CC)CCNC(=O)C(Cl)=C1C(Cl)=C(Cl)C(Cl)=C1Cl` is 43.6%.
As to `N#CC(C#N)=Cc1c(-c2ccccc2)[nH]c2ccccc12`, the growth is 38.9%.
Same read-out and setting: the figure for `C=CCN1C(=O)/C(=c2\sc3n(c2=O)NC2C(N=3)N(CC)C(=O)N2CC)c2ccccc21` (centres undefined) is 56%; for `CC(C)Cn1c2c(c(=S)[nH]c1=O)CCC2` it is 86%.
Turning to `COC(=O)/C(=C\c1c(C)[nH]c2ccccc12)S(=O)(=O)c1ccccc1`, the growth was 23.8%.
In the case of `CCCCN1CCN(c2ccc3nc(-c4ccc5nc(-c6ccc(C(F)(F)F)cc6)[nH]c5c4)[nH]c3c2)CC1`, the growth was -82.8% (active).
The same measure, in the same setting: the figure for `CN1C(=O)N(C)C2C1NN=c1s/c(=C\c3c[nH]c4ccccc34)c(=O)n12` (centres undefined) is 48%; for `Cc1ccc2c(n1)C(=O)C(Oc1ccc(Br)cc1)=CC2=O` it is 84.3%; for `COc1cc(/C=C2\Oc3cc(OCCCN4CCCC4)ccc3C2=O)cc(OC)c1` it is 53.4%.
On the same count and under the same terms, the figure for `Cc1cccc(NC(=O)c2sc3nc4c(cc3c2N)CCCC4)c1C` is 50.6%.
On the same count and under the same terms, the figure for `CCN1C(=O)N(CC)C2Nn3c(s/c(=C4\C(=O)N(C(C)C)c5ccccc54)c3=O)=NC21` (centres undefined) is 55.8%; for `O=C1/C=C/[C@@H](O)[C@@H]2C[C@@H](O)C[C@H]2/C=C/CCCCO1` it is 8.64% (active).
For `CCOC(=O)c1sc(-c2ccc(OS(=O)(=O)c3ccc(Br)s3)c(C=O)c2)nc1C`, the growth is -0.882% (active).
For the molecule `CNCCNc1nc2ccccc2c2c(=O)c3cccc(C)c3sc12`, the growth is 29.6%.
On to `O=C(CN1C=NC2C(N3CCOCC3)=NC=NC21)c1ccc(Br)cc1` (centres undefined), for which the growth is 78.6%.
Turning to `COc1ccc(OC)c(NC(=O)/C(C#N)=C/c2ccco2)c1`, the growth is 67.8%.
On to `CCN1C(=O)N(CC)C2C1NN=c1s/c(=C3\C(=O)N(CC(C)(C)C)c4ccccc43)c(=O)n12` (centres undefined), for which the growth was 38.9%.
Take `CCN1C(=O)N(c2ccccc2)C2NN=c3s/c(=C4\C(=O)N(C(C)C)c5ccccc54)c(=O)n3C21` (centres undefined): the growth is 55.6%.
Same read-out and setting: the figure for `COc1ccc(C2=C(c3cccc(OC)c3)C(=O)c3ccc(C)nc3C2=O)cc1` is 25.4%; for `CN1C(=O)N(C)C2Nn3c(s/c(=C\c4ccc(Cl)cc4Cl)c3=O)=NC21` (centres undefined) it is 62%; for `COc1cccc(C(=O)Cn2cc(/C=C(\C#N)S(=O)(=O)c3ccccc3)c3ccccc32)c1` it is 70.4%.
`CCCN1C(=O)N(CCC)C2C1NN=c1s/c(=C3\C(=O)N(C(C)C)c4ccccc43)c(=O)n12` (centres undefined): the growth was 30.9%.
On the same count and under the same terms, the figure for `N#C/C(=C\c1c(-c2ccccc2)[nH]c2ccccc12)C(=O)c1ccccc1` is 37.5%; for `COC(=O)/C(CCC=C(C)C)=C1\[C@@H](OC(C)=O)C[C@@]2(C)[C@H]1CC(=O)[C@H]1[C@@]3(C)CC[C@H](NCc4ccccc4)[C@@H](C)[C@@H]3CC[C@@]12C` it is 69.9%; for `O=C1C(=O)c2c(ccc3ccccc23)-c2ccccc21` it is -32.4% (active).
As to `CCOC(=O)c1ccc(N=Cc2sc(=O)[nH]c2O)cc1`, the growth is 83.1%.
On the same count and under the same terms, the figure for `COC(=O)c1c2c(c(C)[n+]([O-])c1C)C(=O)C(NCc1ccc(Br)cc1)=CC2=O` is 60.9%; for `COc1ccc2[nH]c(O)c(N=NC(=O)c3oc4ccccc4c3C)c2c1` it is -55.3% (active).

These data come from PubChem BioAssay (NCI).
